Test systems include HCT-15 colon; HT29 colon; SNB-75 CNS; SNB-19 CNS; U251 CNS; PC-3 prostate; UACC-62 melanoma; SK-MEL-28 melanoma; LOX IMVI melanoma; SK-MEL-5 melanoma.
Experiment in all cases: NCI-60 one-dose screen, 48 h (100 = growth as untreated, 0 = no growth, -100 = all killed)
Holding throughout (conditions): 10 µM unless noted

About 83,000 compounds went through this panel and 20% of them were active in at least one assay; those are over-represented in the sample as a whole.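 In brief: 96-well plates, 48 h treatment, single concentration, percent growth endpoint.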 Unmarked numbers belong to inactive results. Calls of active or inactive are those of the source. Rule for the calls: active = growth percent below 10; inactive = the rest.

`O=C1/C(=C\c2ccco2)SC(=S)N1CCc1ccc(O)cc1`: the growth was 92.7% with HCT-15 colon; 114% with HT29 colon; 78.5% with SNB-75 CNS; 95.6% in the assay on SNB-19 CNS; 96.7% with U251 CNS; 97.5% in the assay on PC-3 prostate. Further, the growth in the assay on UACC-62 melanoma was 85.3%; with SK-MEL-28 melanoma it was 98.3%.
Consider `CSc1ccc(N(C)c2nc(C)nc3c2CCC3)cc1`, for which the growth with HCT-15 colon is 7.62% (active); in the assay with HT29 colon, -9.35% (active); in the assay with SNB-75 CNS, 35.1%; in the assay on SNB-19 CNS, 38.1%; with U251 CNS, 12.1%; with PC-3 prostate it was 20.1%. Also, the growth in the assay on LOX IMVI melanoma is 10.2%.
On to `NC(=O)NCC1CCCCC1`, for which the growth is 94.5% with HCT-15 colon; 102% in the assay with HT29 colon; 90.7% with SNB-75 CNS; 115% with SNB-19 CNS; 104% with U251 CNS; 104% in the assay on PC-3 prostate. Besides, the growth in the assay on LOX IMVI melanoma is 94.1%; with SK-MEL-28 melanoma, 110%.
On to `CCN1CCN(C(=O)[C@@]2(C)CC[C@]3(C)CC[C@]4(C)C(=CC(=O)[C@@H]5[C@@]6(C)CC[C@H](OC7C[C@@H](O)[C@@H](O)C(C)O7)C(C)(C)[C@@H]6CC[C@]54C)[C@@H]3C2)CC1` (some centres undefined), for which the growth with HCT-15 colon is 34.2%; in the assay with HT29 colon, 1.72% (active); in the assay on SNB-75 CNS, 86.7%; with SNB-19 CNS it was 39%; in the assay on U251 CNS it was 10.3%; in the assay on PC-3 prostate it was 42.1%. The growth with UACC-62 melanoma was -69.3% (active); with SK-MEL-28 melanoma it was -7.89% (active).
Turning to `COc1ccc2c(c1)c1nc3cc(C)c(C)cc3nc1n2CCN(C)C`, the growth is -80.3% (active) with HCT-15 colon; -1.79% (active) in the assay on HT29 colon; 22.2% in the assay on SNB-75 CNS; 13.6% with SNB-19 CNS; -85.8% (active) with U251 CNS; -14.4% (active) in the assay with PC-3 prostate. For the same molecule, the figures for the growth with UACC-62 melanoma and in the assay on SK-MEL-28 melanoma were 11% and 9.16% (active), respectively.
As for `COc1ccc2c(c1)C(Br)=C(CCO)C2c1ccccc1` (centres undefined), the growth with HCT-15 colon is 87.6%; with HT29 colon it was 41.8%; in the assay on SNB-75 CNS, 57%; with SNB-19 CNS it was 57.7%; in the assay on U251 CNS, 55.8%; in the assay on PC-3 prostate, 54.5%. Further, the growth was 60% with UACC-62 melanoma and 69.5% with SK-MEL-28 melanoma.
For the molecule `COc1ccc(C(=O)c2ccc(C)cc2)c(OC)c1OC`, the growth is 50.1% in the assay with HCT-15 colon; 27% with HT29 colon; 64.7% in the assay on SNB-75 CNS; 79.4% in the assay on SNB-19 CNS; 60.9% in the assay on U251 CNS; 86.9% with PC-3 prostate. The growth is 67.6% in the assay with UACC-62 melanoma, 83.6% with LOX IMVI melanoma and 85% in the assay with SK-MEL-28 melanoma.
`O=C1c2ccccc2NC(c2cn(-c3ccccc3)nc2-c2cccs2)N1Cc1ccccc1` (centres undefined): the growth with HCT-15 colon was 77.7%; in the assay on HT29 colon, 75%; in the assay with SNB-75 CNS, 87.7%; in the assay with SNB-19 CNS, 95.4%; in the assay with U251 CNS, 86.9%; with PC-3 prostate, 64.8%. Moreover, the growth was 62.1% with LOX IMVI melanoma and 97.3% in the assay with SK-MEL-28 melanoma.
As to `COc1ccc(-n2c(/C=C/c3ccc(O)c(OC)c3)cc(/C=C/c3ccc(O)c(OC)c3)nc2=O)cc1`, the growth was 59% in the assay with HCT-15 colon; -59.1% (active) with HT29 colon; 54.5% with SNB-75 CNS; 69.9% in the assay on SNB-19 CNS; 32.4% in the assay on U251 CNS; 53.7% in the assay on PC-3 prostate. Besides, the growth in the assay on UACC-62 melanoma was 68.1%; in the assay on LOX IMVI melanoma, 13%; in the assay on SK-MEL-28 melanoma it was 58.5%.
Consider `COc1cc(-c2nc(-c3ccccc3)c(-c3ccccc3)[nH]2)cc(OC)c1O`, for which the growth in the assay on U251 CNS is 5.45% (active).
Turning to `CC1(C)NC2=C(C(Nc3cccnc3)N1)C(c1ccc([N+](=O)[O-])cc1)C(C(=O)c1ccc(N=[N+]=[N-])cc1)O2` (centres undefined), the growth was 104% with HCT-15 colon; 113% in the assay on HT29 colon; 98.7% with SNB-19 CNS; 101% in the assay on U251 CNS; 98.9% in the assay with PC-3 prostate; 102% in the assay with SK-MEL-5 melanoma. In addition, the figures for the growth with UACC-62 melanoma and in the assay with SK-MEL-28 melanoma were 97.1% and 103%, respectively.
`COc1cc(-c2cc(-c3nc4ccccc4[nH]3)[nH]n2)cc(OC)c1OC`: the growth with HCT-15 colon is 48.8%; in the assay on HT29 colon, 69.3%; with SNB-19 CNS it was 86.9%; in the assay with U251 CNS, 55.8%; with PC-3 prostate, 5.47% (active); with SK-MEL-5 melanoma it was -44.4% (active). The growth in the assay on UACC-62 melanoma was 34.5%; in the assay with SK-MEL-28 melanoma, 61.8%.
Take `Cc1cc(N2CCCC2)nc(N(CCNc2ccnc3cc(Cl)ccc23)Cc2ccco2)n1`: the growth in the assay on HCT-15 colon is 18.3%; in the assay with HT29 colon it was 5.58% (active); with SNB-19 CNS, 29.4%; with U251 CNS, 46.5%; in the assay on PC-3 prostate, 0.723% (active); in the assay with SK-MEL-5 melanoma it was -93% (active). Also, the values for the growth with LOX IMVI melanoma and in the assay with SK-MEL-28 melanoma were 4.43% (active) and 31%, respectively.
In the case of `O=C(N/N=C\c1c(O)ccc2ccccc12)C1CC1`, the growth in the assay with HCT-15 colon is 28.4%; with HT29 colon it was 69.6%; in the assay with SNB-19 CNS it was 54.9%; with U251 CNS, 35.6%; with PC-3 prostate, 45.8%; in the assay on SK-MEL-5 melanoma it was 53.1%. Further, the growth was 25.2% in the assay with UACC-62 melanoma and 69.7% with SK-MEL-28 melanoma.
Take `CCc1cccc(CC)c1NC(=O)c1sc2nc3c(cc2c1N)CCCC3`: the growth in the assay on HCT-15 colon was 55%; in the assay with HT29 colon, 77.4%; with SNB-19 CNS, 71.3%; with U251 CNS, 73.4%; in the assay on PC-3 prostate it was 63%; in the assay with SK-MEL-5 melanoma it was 63.9%. Besides, the growth in the assay on LOX IMVI melanoma is 75.2%.
In the case of `Cn1c(=O)c2c(ncn2CCC(=O)Nc2ccc(F)cc2)n(C)c1=O`, the growth in the assay on HCT-15 colon was 106%; with HT29 colon, 94%; with SNB-19 CNS it was 102%; in the assay with U251 CNS, 98.4%; in the assay with PC-3 prostate it was 80.9%; in the assay on SK-MEL-5 melanoma it was 111%. In addition, the growth in the assay with LOX IMVI melanoma is 97.9%; in the assay on SK-MEL-28 melanoma it was 114%.
Regarding `COc1cc(-c2cc3ncccc3c3[nH]c(=O)c4cccnc4c23)cc(OC)c1OC`, the growth with HCT-15 colon was 30.6%; in the assay with HT29 colon it was 8% (active); in the assay on SNB-19 CNS it was 53.7%; with U251 CNS it was 16.8%; in the assay on PC-3 prostate it was 13.2%; in the assay on SK-MEL-5 melanoma it was -5.2% (active). Further, the growth in the assay with LOX IMVI melanoma was 42.5%; with SK-MEL-28 melanoma it was 68.2%.
Turning to `C#CCn1c2c(c3ccccc31)C[C@]1(C)[C@H]3CC[C@@H]4[C@@H]5C(=CCC[C@H]5C(=C)C)CC[C@@]4(C)[C@]3(C)CC[C@H]1C2(C)C`, the growth with HCT-15 colon was 104%; in the assay with HT29 colon it was 104%; with SNB-19 CNS it was 100%; with U251 CNS, 106%; in the assay on PC-3 prostate, 97.3%; in the assay with SK-MEL-5 melanoma, 100%. In addition, the growth is 95.2% with UACC-62 melanoma and 106% in the assay with SK-MEL-28 melanoma.
As for `O=S(=O)(NCCNc1cc(-c2cn(-c3ccccc3)nc2-c2cccc(O)c2)ccn1)c1cccc(F)c1`, the growth in the assay on HCT-15 colon is 5.71% (active); in the assay on HT29 colon it was 7.47% (active); in the assay on SNB-19 CNS, 51.5%; in the assay with U251 CNS, 32.3%; in the assay with PC-3 prostate it was 25.4%; in the assay with LOX IMVI melanoma, 36.5%.
For the molecule `COc1cccc(-c2nn(-c3ccccc3)cc2-c2ccnc(NCCNS(=O)(=O)c3ccc(C(F)(F)F)cc3)c2)c1`, the growth in the assay on HCT-15 colon was 11.9%; with HT29 colon, -14.6% (active); in the assay on SNB-19 CNS, 21.8%; with U251 CNS, 15.4%; in the assay with PC-3 prostate, 5.74% (active); in the assay on SK-MEL-5 melanoma, -94.7% (active). Moreover, the growth with LOX IMVI melanoma was 4.44% (active).
For `O=C(NO)c1ccc(Cn2c(=O)n(CCc3ccc(O)cc3)c(=O)c3ccccc32)cc1`, the growth was 96.5% with HCT-15 colon; 92.2% with HT29 colon; 44.1% in the assay with SNB-19 CNS; 8.31% (active) with U251 CNS; 38.7% in the assay with PC-3 prostate; 42.1% with SK-MEL-5 melanoma. In addition, the growth was 22.4% with LOX IMVI melanoma and 17.5% in the assay on SK-MEL-28 melanoma.
For `C[C@H]1[C@H]2C3=CC[C@@H]4[C@@]5(C)C/C(=C/c6ccco6)C(=O)C(C)(C)[C@@H]5CC[C@@]4(C)[C@]3(C)CC[C@@]2(C(=O)N2CCOCC2)CC[C@@H]1C`, the growth is 40.2% with HCT-15 colon; 28.9% in the assay on HT29 colon; 71.3% with SNB-19 CNS; 49.1% with U251 CNS; 39.1% with PC-3 prostate; 72.1% in the assay with SK-MEL-5 melanoma. Moreover, the figures for the growth in the assay on UACC-62 melanoma and in the assay with SK-MEL-28 melanoma were 60.5% and 69.7%, respectively.
Take `CN(C)c1ccc(N)c2ccccc12`: the growth is -82.9% (active) in the assay on HCT-15 colon; 70.5% with HT29 colon; 66.7% in the assay with SNB-19 CNS; 64.3% in the assay with U251 CNS; 32.1% in the assay on PC-3 prostate; -99.4% (active) with SK-MEL-5 melanoma. For the same molecule, the growth was -6.64% (active) in the assay on UACC-62 melanoma and 56.6% in the assay on SK-MEL-28 melanoma.
On to `COC(=O)[C@]12CC[C@@H](C)[C@H](C)[C@@H]1C1=CC[C@@H]3[C@@]4(C)C(c5ncon5)=C[C@@](C)(CO)C4=CC[C@@]3(C)[C@]1(C)CC2`, for which the growth with HCT-15 colon was -64.9% (active); in the assay with HT29 colon it was -68.2% (active); in the assay on SNB-19 CNS, 6.01% (active); with U251 CNS, -59.5% (active); in the assay with PC-3 prostate, -12.7% (active); with SK-MEL-5 melanoma, -71.6% (active). Besides, in the assay on LOX IMVI melanoma, the growth was -93.7% (active).
On to `COc1ccc(/C=C2\N=C(c3ccccc3)N(c3cc(OC)c(OC)cc3C(=O)N3N=C(C)CC3=O)C2=O)cc1`, for which the growth was 90% in the assay on HCT-15 colon; 99.7% in the assay on HT29 colon; 99.5% in the assay with SNB-19 CNS; 102% in the assay on U251 CNS; 89.4% in the assay with PC-3 prostate; 77.3% with SK-MEL-5 melanoma. Moreover, the growth is 65.5% with UACC-62 melanoma and 95.2% in the assay with SK-MEL-28 melanoma.

Source of the values: PubChem BioAssay (NCI).
